Each structure is given as a SMILES string. Inconclusive results are not listed. Unmarked numbers belong to inactive results. Activity calls are given as the source filed them. Calls come from the whole dose curve; as a rule, active = well fitted inhibition curve with a large enough effect; inconclusive = small, poorly fitted or top-dose-only effect; inactive = no such curve, though single readings can be large or run the other way.

This is an account of results in PubChem BioAssay AID2158 (National Center for Advancing Translational Sciences (NCATS), 2009).
Potency is the fitted concentration of half-maximal effect.

Sequence of Cruzipain (Trypanosoma cruzi) (P25779 123-467 limits assumed): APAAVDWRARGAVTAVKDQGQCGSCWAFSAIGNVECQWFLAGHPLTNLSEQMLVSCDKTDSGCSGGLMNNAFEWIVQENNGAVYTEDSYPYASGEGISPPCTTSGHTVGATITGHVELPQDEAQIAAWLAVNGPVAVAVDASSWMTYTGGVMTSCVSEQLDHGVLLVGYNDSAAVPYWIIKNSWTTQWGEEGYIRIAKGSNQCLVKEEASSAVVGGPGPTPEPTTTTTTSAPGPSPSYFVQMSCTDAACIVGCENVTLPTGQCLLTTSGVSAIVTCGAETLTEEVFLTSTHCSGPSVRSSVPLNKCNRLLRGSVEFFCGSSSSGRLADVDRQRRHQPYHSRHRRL

The target of the test is Cruzipain (Trypanosoma cruzi) (UniProt P25779). As to the kind of experiment: Confirmation qHTS Assay for Inhibitors of Cruzain.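 For activity change, negative = inhibition: plate controls were uninhibited enzyme control for no effect and buffer wells lacking enzyme for full effect.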 Note: nearly all actives have a fitted effect of over 40% in size. Particulars: purified cruzain, Z-FR-AMC fluorescence, 0.01% Triton. A digest of the protocol:
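Reaction progress from the 60 s rise in AMC fluorescence (ex 360, em 450 nm) after adding 2 uM Z-FR-AMC. Before this, 1.5 nM cruzain sat 15 min at room temperature with compound in pH 5.5 acetate buffer with 5 mM DTT and 0.01% Triton X-100.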
In general terms: Quantitative high-throughput screening tests each substance at several concentrations.
Consider `NC(=S)N/N=C\c1ccc(-c2cccc(Cl)c2Cl)o1`, for which the Potency is 1 µM (active).
On the same count and under the same terms, the result for `CNc1oc(Cc2ccccc2)nc1S(=O)(=O)c1ccc(Cl)cc1` reads 25.1 µM (active).
The same measure, in the same setting: the result for `O=C(CNC(=O)C1CCCCC1)OCC(=O)c1ccc([N+](=O)[O-])cc1` reads 2.82 µM (active).
As to `CNC(=O)c1ccc2nc(-c3cccc(C)c3)c(-c3cccc(C)c3)nc2c1`, the activity change, negative = inhibition is -24.1%.
Same read-out and setting: the result for `CC(C)(C)OC(=O)NCC(=O)NNC(=O)c1nc2ccccc2[nH]1` reads 2.49%.
On to `COc1cc(NC(=O)C(OC(=O)CNC(=O)c2ccccc2)c2ccccc2)c(OC)cc1Cl` (stereo not drawn), for which the Potency was 11.2 µM (active).
Consider `O=C(NCCCc1nc2ccccc2n1CCCCOc1ccccc1)C1CCCCC1`, for which the activity change, negative = inhibition was -23.8%.
On the same count and under the same terms, in the case of `CN(C)c1ccc(-c2nn3c(-c4cc(-c5ccccc5)n[nH]4)nnc3s2)cc1` it was -5.13%.
Regarding `N#Cc1ccc(NC(=O)COC(=O)CNC(=O)C2CCCCC2)cc1`, the Potency is 14.1 µM (active).
Still for that read-out and setting: in the case of `CCN(c1ccccc1)c1nc(N)nc(C#N)n1` it was 14.1 µM (active); in that of `CC(C)NC(=O)COC(=O)CNC(=O)C1CCCCC1`, 14.1 µM (active).
On the same count and under the same terms, in the case of `N#Cc1nc(Nc2ccc3ccccc3c2)nc(NC2CCCC2)n1` it was 1.26 µM (active).
The same measure, in the same setting: in the case of `Cn1c(=O)c2c(-c3ccccc3)n(-n3cnnc3)cc2n(C)c1=O` it was 22.4 µM (active); in that of `COc1cc(NC(=O)C(OC(=O)CNC(=O)c2ccccc2)c2ccccc2)cc(C(F)(F)F)c1` (stereo not drawn), 31.6 µM (active).
With `O=C(Cc1nnc(CNC(=O)c2ccccc2)o1)Nc1cc(C(F)(F)F)ccc1Cl`, the activity change, negative = inhibition was -8.68%.
With `O=C(NCCCc1nc2ccccc2n1CCCOc1ccccc1)C1CCCCC1`, the activity change, negative = inhibition was -12.3%.
For the compound `CCCn1c2ccc(F)cc2c2nnc(SCCN3CCCCC3)nc21`, the Potency was 12.6 µM (active).
Same read-out and setting: in the case of `C=CC(C)(C)c1[nH]c2ccccc2c1C1=C(O)C(=O)C(c2c[nH]c3c(CC=C(C)C)cccc23)=C(O)C1=O` it was 25.1 µM (active).
For the compound `CN(CCNC(=O)c1cc2c(=O)n(C)c3ccccc3c2n1C)Cc1ccccc1`, the activity change, negative = inhibition was -49.8%.
Regarding `O=C(Cc1nnc(-c2cc3ccccc3[nH]2)o1)Nc1cc(C(F)(F)F)ccc1Cl`, the activity change, negative = inhibition was -3.28%.
In the case of `N#Cc1nc(N2CCCCC2)nc(N2CCCCC2)n1`, the Potency was 8.91 µM (active).
On the same count and under the same terms, in the case of `N#Cc1nc(Nc2cccc(-c3ccccc3)c2)nc(NC2CCCC2)n1` it was 2.24 µM (active).
With `Cc1cccc2cc(CN(Cc3ccccc3)Cc3nnnn3Cc3ccccc3)c(=O)[nH]c12`, the activity change, negative = inhibition is -11.7%.
In the case of `Cc1ccc2[nH]c(=O)c(CN(Cc3ccccc3)Cc3nnnn3Cc3ccccc3)cc2c1`, the activity change, negative = inhibition was -15.4%.
On the same count and under the same terms, the result for `Cc1oc(=O)c(NC(=O)c2ccc(Cl)cc2)cc1C(=O)c1ccccc1` reads -10.8%; that for `COc1ccc(-c2nn3c(-c4cc(-c5ccccc5)n[nH]4)nnc3s2)cc1`, -14.7%.
Turning to `CCOc1nc(C#N)nc(N2CCOCC2)n1`, the Potency was 5.01 µM (active).
The same measure, in the same setting: in the case of `O=C(NCCc1nc2ccccc2[nH]1)c1cc([N+](=O)[O-])cc([N+](=O)[O-])c1` it was 0.794 µM (active).
Take `CCCNC(=O)Cn1c(SCc2ccccc2C)nc2ccncc21`: the activity change, negative = inhibition was -2.3%.
Regarding `CCOC(=O)C(C(=O)OCC)N(C#N)c1nc(OC)nc(N(C)C)n1`, the Potency was 15.8 µM (active).
Same read-out and setting: in the case of `O=C(CNC(=O)c1ccccc1)OC(Cc1ccccc1)C(=O)Nc1cc(C(F)(F)F)ccc1Cl` (stereo not drawn) it was 7.08 µM (active); in that of `Clc1ccc2[nH]c3c(NCCCN4CCOCC4)ncnc3c2c1`, 12.6 µM (active).
`COc1ccc(-c2nnc(NC(=O)c3ccc(S(=O)(=O)N4CCCc5ccccc54)cc3)o2)cc1`: the activity change, negative = inhibition was -17.1%.
The same measure, in the same setting: in the case of `Cc1ccc(S(=O)(=O)NCC(=O)OCC(=O)Nc2ncc(Cl)cc2Cl)cc1` it was -50.6%.
As for `CC(=O)OC1(C(F)(F)F)Oc2ccccc2NC1=O` (stereo not drawn), the Potency is 2.82 µM (active).
For the compound `Cc1ccc2[nH]c(=O)c(NC(N)=S)nc2c1`, the activity change, negative = inhibition was -16.5%.
Same read-out and setting: the result for `CCn1cnc2c(Nc3cc(F)cc(F)c3)nc(C(=O)COc3c(F)c(F)cc(F)c3F)nc21` reads -8.99%; that for `Cc1cc(NC(=O)Cc2cccs2)no1`, -19.2%.
